RecA splice inh: inhibitors of M. tuberculosis RecA intein splicing | P9WHJ3 | cell-free RecA intein splicing, fluorescence | inhibition, % (concentration not given with the values) | 0.75% of 290,000 active; in the data active means inhibition above about 30%; inconclusive means no clear call, values can overlap the other calls
Rv3671c inh: inhibitors of M. tuberculosis serine protease Rv3671c; P9WHR9; inhibition, % at 5.96 µM; 0.048% of 320,000 active; AID 2606; in the data active means inhibition above about 38%;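 further: extracellular domain of Rv3671c used as enzyme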
Target sequence (P9WHR9 whole entry, looked up, the tested form may be a part): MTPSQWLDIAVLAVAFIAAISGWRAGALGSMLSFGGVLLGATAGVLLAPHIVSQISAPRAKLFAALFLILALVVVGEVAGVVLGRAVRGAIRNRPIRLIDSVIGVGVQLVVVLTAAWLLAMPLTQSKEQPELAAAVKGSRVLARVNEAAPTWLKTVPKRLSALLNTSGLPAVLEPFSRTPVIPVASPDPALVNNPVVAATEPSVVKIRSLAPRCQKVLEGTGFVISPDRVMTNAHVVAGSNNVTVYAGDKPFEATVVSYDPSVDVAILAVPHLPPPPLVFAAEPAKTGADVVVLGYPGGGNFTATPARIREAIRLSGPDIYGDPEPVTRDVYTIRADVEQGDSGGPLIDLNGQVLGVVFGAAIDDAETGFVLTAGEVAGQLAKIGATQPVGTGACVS
FadD28 FP inh: M. tuberculosis FadD28 bisubstrate binding inhibition. inhibition, % at 12.5 µM. 0.22% of 360,000 active. FadD28 bisubstrate probe binding, fluorescence polarization; in the data active means inhibition above about 8.5%, passing the limit was not always enough; inconclusive means no clear call, values can overlap the other calls
Mtb UGM inh: inhibitors of M. tuberculosis UDP-galactopyranose mutase; 0.06% of 320,000 active; inhibition, % at 10 µM; AID 504406; purified UGM, fluorescence polarization probe displacement; P9WIQ1; in the data active means inhibition above about 10%, passing the limit was not always enough; inconclusive means no clear call, values can overlap the other calls
PrP UTR inh: suppresses PrP 5' UTR mRNA reporter expression; inhibition, % (no concentration beside the values); AID 488862; 0.35% of 340,000 active; cell-based PrP 5' UTR mRNA reporter, plate reader; in the data active means inhibition above about 52%
BJeLR lethal: BJeLR cell viability loss; BJeLR (HRASV12) viability, CellTiter-Glo ATP luminescence, 48 h; inhibition, % (no concentration beside the values); 0.17% of 300,000 active; in the data active means inhibition above about 50%; inconclusive means no clear call, values can overlap the other calls
Hits are given with their value; i = inactive; ? = inconclusive; nt = no result shown. A selection: hits, their analogues and other compounds. The true share with any hit is near 1.3%.

SMILES	RecA splice inh	Rv3671c inh	FadD28 FP inh	Mtb UGM inh	PrP UTR inh	BJeLR lethal
CCOc1ccccc1Nc1nc(-c2sc(NC(=O)c3ccc([N+](=O)[O-])cc3)nc2C)cs1	i	i	nt	i	nt	78
CC(C)NC(=S)N=Nc1c(O)[nH]c2ccc([N+](=O)[O-])cc12	i	i	i	i	i	i
N#CCn1c(CCl)nc2ccccc2c1=O	38.0	i	i	i	i	i
Cc1ccc(NC(=O)CN2C(=O)N/C(=C/c3cc(C)n(-c4ccc(C(=O)O)cc4)c3C)C2=O)cc1	nt	nt	52.5	nt	i	nt
CCOc1ccccc1-c1c2cc(O)c(=O)cc-2oc2cc(O)c(O)cc12	nt	nt	131	nt	i	nt
O=[N+]([O-])c1ccc(CNc2ccc(Cl)cc2)s1	i	i	10	i	i	i
CC(C)C1C(C#N)=C(N)Oc2n[nH]c(C(C)(C)C)c21 (configuration not stated)	nt	i	i	i	i	nt
CCOC(=O)C1=C(C)OC(N)=C(C#N)C1c1cc(SCC)oc1C (configuration not stated)	i	i	i	i	i	i
O=C(NCCCn1ccnc1)c1ccc(N2CCCCCC2)c([N+](=O)[O-])c1	i	i	i	i	i	71.2
COc1cc(/C=C/c2ccc3cccc(O)c3n2)cc(Br)c1OC	i	i	i	i	i	i
COc1cccc(C(=O)OCC(=O)NCc2ccc3c(c2)OCO3)c1OC	nt	i	i	10	i	nt
Cc1cccc(NC(=O)CN2C(=O)N/C(=C/c3cc(C)n(C(C)C)c3C)C2=O)c1	i	i	41.7	i	i	i
O=C(O)c1ccc(NC2=C/C(=N/S(=O)(=O)c3ccccc3)c3ccccc3C2=O)cc1	nt	nt	i	nt	i	nt
OCC1OC(n2ccc3c2ncn2ncnc32)C(O)C1O (configuration not stated)	nt	nt	i	nt	nt	nt
COc1ccc(CNC(=O)/C=C/[C@H]2O[C@@H](n3ccc(=O)[nH]c3=O)[C@H](O)[C@@H]2O)cc1	nt	nt	i	nt	nt	nt
CCN(CC)CCNC(=O)c1cccc(NC(=O)C(=O)c2ccccc2NC(C)=O)c1	nt	i	i	i	i	i
CC(O)(c1ccccc1)c1nc(-c2ccc3c(c2)OCO3)cs1 (configuration not stated)	nt	nt	i	nt	nt	nt
Oc1ccc(C=Nc2cccc3ncccc23)c(O)c1	i	i	i	i	i	i
c1ccc(COc2ccc(-c3cc4nc(NCCCn5ccnc5)ccn4n3)cc2)cc1	nt	nt	i	nt	nt	nt
COc1ccc(S(=O)(=O)NCC(c2cccnc2)N2CCN(c3ccccc3)CC2)cc1C (configuration not stated)	i	i	i	i	i	i
COc1ccc(OC)c(S(=O)(=O)N2CCC3(CC2)OCCN3S(=O)(=O)c2cccs2)c1	i	i	10	i	i	i
O=C(NN1C(=O)/C(=C/c2ccc(O)cc2)SC1=S)c1ccccc1O	i	i	19	i	i	i
CC(=O)Nc1ccc(C(=O)OCC(=O)Nc2ccccc2Sc2ccccc2)cc1	i	i	i	i	i	i
CCC(C)(C)NC(=O)CN(Cc1ccc(F)cc1)C(=O)CCC(=O)Nc1ccccn1	i	i	i	i	i	i
CC(=O)Oc1cc2c(cc1Cl)C1(CC(c3ccccc3Cl)O2)CC(C)(C)NC(=S)N1 (configuration not stated)	45	i	i	i	i	i
SMILES	RecA splice inh	Rv3671c inh	FadD28 FP inh	Mtb UGM inh	PrP UTR inh	BJeLR lethal
CC(=O)c1ccc(OC2(C)CCN(Cc3cc4ccccc4[nH]3)C2)cc1 (configuration not stated)	nt	nt	i	nt	nt	nt
O=C(CCl)Nc1cc(S(=O)(=O)N2CCCCCC2)ccc1Cl	66.7	i	i	i	i	i
Cc1cccc(C(=O)Nc2sc(-c3ccccc3)cc2C(=O)O)c1	i	i	24.2	i	i	i
O=[As](O)(O)c1ccc(N=Nc2ccc(O)cc2)cc1	i	nt	i	i	i	i
CCCc1nc2ccc(C)cn2c1Cc1ccccc1C(F)(F)F	nt	nt	i	nt	nt	nt
O=c1cc(-c2ccc(Cl)cc2)oc(=O)[nH]1	i	i	i	i	i	i
CC(=O)Nc1cc(-c2cccc(F)c2)cn2c(-c3ccccc3)cnc12	nt	nt	i	nt	nt	nt
COC1CC(OC2CCC3(C)C(CCC4C3CCC3(C)C(C5=CC(=O)OC5)C(OC(C)=O)CC43O)C2)OC(C)C1OC1OC(COC2OC(CO)C(O)C(O)C2O)C(O)C(O)C1O (configuration not stated)	i	i	nt	i	nt	51
CC(C)c1ccc(CC(=O)N2CCC2(C)C(=O)NS(=O)(=O)c2cccc(OC(F)F)c2)cc1 (configuration not stated)	nt	nt	i	nt	nt	nt
O=C(N/N=C/c1ccccc1O)c1ccncc1	i	i	i	i	i	i
CC(C)(C)c1cc(NC(=O)CCl)n(-c2ccccc2)n1	38.1	i	i	i	i	i
COc1cccc(CN2CCN(C(=O)[C@H]3O[C@@H](n4cnc5c(N)ncnc54)[C@H](O)[C@@H]3O)CC2=O)c1	nt	nt	i	nt	nt	nt
